Source: PubChem BioAssay
Only some compounds are listed: those with a hit (about 2.4% of all), similar ones and a draw of the others.
TLR9-MyD88 inh: inhibitors of TLR9-MyD88 association in cells, primary screen, cell-based, CHO, BLA complementation, fluorescence | Toll-like receptor 9 (Homo sapiens) + Myeloid differentiation primary response protein … | CCF4 FRET ratio | inhibition, % at 4.98 µM | 340,000 tested, 0.21% active;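 active = inhibition above the mean over all tested compounds plus 3 SD, cut at about 21% in these data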;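 also: 0% = DMSO only wells and 100% = clavulanate BLA inhibitor control wells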
TLR4-MyD88 BLA: inhibitors of TLR4-MyD88 association in cells, primary screen, cell-based, HeLa CL3-4, BLA complementation, FRET ratio; Toll-like receptor 4 (Homo sapiens) + Myeloid differentiation primary response protein …; HeLa CL3-4 TLR4/MyD88 BLA complementation; inhibition, % at 8.4 µM; 200,000 tested, 0.18% active; AID 861, 2007; in the data active = inhibition above about 25%;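 also: 0% = vehicle and 100% = reference inhibitor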
HTR2A ag: mouse Htr2a agonists via beta-arrestin recruitment, primary screen, cell-based, luminescence; CHO-K1 mHTR2A beta-arrestin complementation; percent of 30 µM serotonin response; activation, % at 7.6 µM; 360,000 tested, 0.66% active;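 active = activation above a run cutoff, the mean activation of all tested compounds plus 3 SD, cut at about 14% in these data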;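 also: 0% = plate median of compound wells and 100% = 30 µM serotonin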
TMEM16A act: TMEM16A chloride channel activators or potentiators, primary screen, cell-based, HTS; Anoctamin-1 (Mus musculus), Q8BHY3; HEK293 TMEM16A/YFP-H148Q/I152L, iodide quench fluorescence; stronger effect = lower value; B-score at 10 µM; 340,000 tested, 0.3% active;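 active = fluorescence-ratio B-score plate-corrected deviation score at least 3 library SD below zero, with starting fluorescence score within 5 deviations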;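 also: channel opened by trigger with iodide after compound preincubation; score built on the fluorescence ratio of max minus min over baseline; more negative score means more quench and so TMEM16A activation or potentiation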
TMEM16A inh: TMEM16A chloride channel inhibitors, primary screen, cell-based, HTS | Anoctamin-1 (Mus musculus), Q8BHY3 | HEK293 TMEM16A/YFP iodide influx fluorescence, ionomycin | normalized B-score (activity score, 25-100; higher = stronger inhibition) at 10 µM | 310,000 tested, 1.2% active | AID 588511, 2011;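 active = ratio plate-corrected score three or more library SD toward inhibition, starting fluorescence score within five deviations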;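 also: score derived from kinetic fluorescence span divided by baseline fluorescence per well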
NOD2-RIPK2 inh: NOD2-RIPK2 binding disruptors in cells, primary screen, fluorescence, CHO cells, BLA complementation. 360,000 tested, 0.38% active. CCF4 ratio. Receptor-interacting serine/threonine-protein kinase 2 (Homo sapiens), O43353. inhibition, % at 4.98 µM; in the data active = inhibition above about 21%;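 also: 0% = vehicle only and 100% = reference blocker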
An asterisk follows results filed as active; i = inactive; . = not tested or not shown.

SMILES | TLR9-MyD88 inh | TLR4-MyD88 BLA | HTR2A ag | TMEM16A act | TMEM16A inh | NOD2-RIPK2 inh
COc1cc(C2C=C(c3cccs3)Nc3ncnn32)cc(OC)c1OC (configuration not stated) | 65* | 17 | 3 | i | . | 80*
O=[N+]([O-])c1ccc(O)c(-c2cc(C(F)(F)F)nc(-c3ccccc3)n2)c1 | -7 | . | 6 | i | 100* | -17
COc1ccc(-c2cc(C(=O)N3CCc4ccccc4C3)no2)cc1OC | -6 | -14 | 3 | -6.4* | i | 6
O=C(Nc1ccccc1C(F)(F)F)c1ccccn1 | 15 | 6 | 0 | i | i | -3
CCc1c(O)nc(SC2CC(=O)N(c3ccccc3)C2=O)[nH]c1=O (configuration not stated) | 0 | -6 | -2 | -29* | i | -15
Cc1cc(NC(=O)COC(=O)C(Nc2ccc(C(F)(F)F)cc2Cl)C(C)C)no1 (configuration not stated) | -1 | 1 | -2 | i | 100* | -2
O=C(CSc1nc2nc(-c3cccs3)cc(C(F)(F)F)c2c(=O)[nH]1)Nc1c(F)c(F)c(F)c(F)c1F | 6 | -4 | 0 | i | 100* | 0
Cc1ccc(SCc2cc(=O)[nH]c(Nc3nc(C)c4cccc(C)c4n3)n2)cc1 | -7 | -14 | 6 | i | i | 6
O=C(C[n+]1ccc(-c2cc(C(=O)Nc3cccc(C(F)(F)F)c3)c3ccccc3n2)cc1)c1cccc([N+](=O)[O-])c1 | 1 | 5 | 1 | i | i | -8
Cc1cccc(C(=O)NNC2=C(C(=O)C(F)(F)F)CCC2)c1O | -3 | -4 | -7 | i | 100* | -5
CCOC(=O)c1sc(NC(=O)c2ccc(S(=O)(=O)N(C)C)cc2)nc1C | -1 | 1 | -5 | -14* | i | -13
Cc1cc2nc(C)n(CCCNC(=O)Nc3cccc4ccccc34)c2cc1C | -12 | 9 | 0 | i | 25* | -1
O=c1c2ccccc2nc(COc2ccccc2)n1/N=C/c1cc([N+](=O)[O-])ccc1O | 11 | -8 | -1 | i | 100* | -7
CCCCn1c(NC(=O)c2ccc(F)cc2)c(C#N)c2nc3ccccc3nc21 | . | . | . | . | 100* | .
O=C(Nc1cccnc1)c1cn(-c2ccccc2)nc1-c1cccs1 | 3 | 8 | -7 | i | i | -1
CCCN1C2CCCC1CC(NC(=O)c1ccccc1OCC)C2 (configuration not stated) | -7 | 0 | 0 | i | i | -10
COCCN(C(=O)COC(=O)CC1CCCCC1)c1c(N)n(Cc2ccccc2)c(=O)[nH]c1=O | -10 | . | -1 | i | i | -1
Cc1ccc(NC2=CC(=O)CC(C)(C)C2)cc1C | -1 | 2 | -6 | i | i | 1
CC[C@@H](C(=O)[C@@H](C)[C@@H](O)[C@H](C)CCc1ccc(C)c(O)c1C(=O)O)[C@H]1O[C@](CC)([C@H]2CC[C@](O)(CC)[C@H](C)O2)C[C@@H]1C | 0 | . | 193* | -5.5* | 100* | -13
CCOC(=O)C1=CC[C@@H](c2ccc(F)cc2)N(S(=O)(=O)c2ccc(C)cc2)[C@H]1c1ccccc1 | . | . | -1 | . | . | -19
Cc1nn(CCCC(=O)Nc2ccc(Br)cc2F)c(C)c1[N+](=O)[O-] | -4 | 9 | -2 | i | i | -11
COC(=O)Cn1cc(C(=O)OC)cc(Br)c1=O | -5 | -6 | 8 | i | 25* | 1
CCCc1cc(C(=O)N2CCCC(C(=O)c3cccc4ccccc34)C2)n(C)n1 (configuration not stated) | -1 | -6 | 4 | i | i | -23
CCCOc1ccc2ccccc2c1/C=C1\SC(=O)NC1=O | 0 | . | 1 | i | 100* | 2
CCN(CC)C(=O)c1csc([C@H]2C[C@H](O)[C@@H](CO)O2)n1 | . | . | -7 | . | . | 1
